Source: PubChem (Sanford-Burnham Center for Chemical Genomics)
TWEAK Fn14 block – blocks TWEAK-Fn14 interaction in a reporter cell assay; TWEAK-stimulated Fn14 reporter cells, luciferase luminescence, 8 h; inhibition, % at 10 µM; hit rate 2% among 360,000; AID 1159606; in the data active means inhibition above about 50%
CF NFkB block – blocks PAF-induced NF-kB reporter in cystic fibrosis cells; KKLEB NF-kB-GFP reporter, GFP fluorescence overnight; inhibition, % at 5 µM; hit rate 0.86% among 360,000; AID 588850;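 active means at least 50% inhibition at 5 µM, scaled per plate between neutral and stimulator controls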;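 further: PAF is a Pseudomonas aeruginosa culture filtrate used as stimulus; plate controls were PAF-stimulated DMSO wells for no effect and unstimulated DMSO wells for full effect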
Peg3 promoter – reduces Peg3 promoter-driven luciferase expression in HeLa; HeLa PEG-Prom luciferase reporter, luminescence, overnight; inhibition, % at 20 µM; hit rate 1.7% among 360,000;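 active means inhibition of at least 50% at 20 µM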
HIF-2a block – HIF-2a inhibition; 786-0 RCC cells HIF-2a reporter, luciferase luminescence, overnight; inhibition, % at 18.8 µM; hit rate 0.72% among 360,000;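 active means inhibition of the luminescence signal of 40% or more relative to plate controls, in a single-dose primary screen at 18.75 µM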
KKLEB cytotox – reduces viability of KKLEB cystic fibrosis airway cells; KKLEB CF airway cells viability, ATPlite luminescence, overnight; hits give low values; cells stimulated with P. aeruginosa culture filtrate; activity change (cytotoxicity), % at 5 µM; hit rate 0.36% among 360,000; AID 602141;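 active means corrected activity change at or below -50% at 5 µM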
TROY signal inh – blocks TROY-dependent signaling in reporter cells; AID 1347056; inhibition, % at 10 µM; Q293 LMP1-TROYcd NF-kB luciferase reporter, 4 h; hit rate 0.98% among 360,000;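 active means compounds whose plate-normalised and pattern-corrected inhibition of the luciferase reporter signal at the single screening dose is 50% or more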
Mdm2-MdmX confirm – confirmation of inhibitors of human Mdm2/MdmX interaction, set 2; hit rate 99% among 740; inhibition, % at 8 µM; shares compounds with HIF-2a block; AID 504601; SaOS-2 split-luciferase Mdm2/MdmX complementation, luminescence;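 active means mean inhibition of the luminescence signal across two replicates at or above 26 percent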
Target sequence (O15151 whole entry, looked up): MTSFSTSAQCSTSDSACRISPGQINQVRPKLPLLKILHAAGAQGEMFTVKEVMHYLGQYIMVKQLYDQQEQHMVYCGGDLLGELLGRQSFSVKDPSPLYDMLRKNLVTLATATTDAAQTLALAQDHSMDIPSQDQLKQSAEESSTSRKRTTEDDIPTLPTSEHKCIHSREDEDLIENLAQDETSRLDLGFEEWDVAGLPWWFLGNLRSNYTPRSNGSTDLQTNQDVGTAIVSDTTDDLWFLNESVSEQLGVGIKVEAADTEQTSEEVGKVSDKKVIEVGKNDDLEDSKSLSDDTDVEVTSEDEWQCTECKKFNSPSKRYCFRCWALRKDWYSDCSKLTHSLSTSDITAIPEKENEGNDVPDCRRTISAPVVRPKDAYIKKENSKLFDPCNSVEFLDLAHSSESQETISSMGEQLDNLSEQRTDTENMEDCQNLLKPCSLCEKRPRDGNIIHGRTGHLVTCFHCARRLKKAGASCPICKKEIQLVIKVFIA
Target sequence (Q00987 whole entry, looked up): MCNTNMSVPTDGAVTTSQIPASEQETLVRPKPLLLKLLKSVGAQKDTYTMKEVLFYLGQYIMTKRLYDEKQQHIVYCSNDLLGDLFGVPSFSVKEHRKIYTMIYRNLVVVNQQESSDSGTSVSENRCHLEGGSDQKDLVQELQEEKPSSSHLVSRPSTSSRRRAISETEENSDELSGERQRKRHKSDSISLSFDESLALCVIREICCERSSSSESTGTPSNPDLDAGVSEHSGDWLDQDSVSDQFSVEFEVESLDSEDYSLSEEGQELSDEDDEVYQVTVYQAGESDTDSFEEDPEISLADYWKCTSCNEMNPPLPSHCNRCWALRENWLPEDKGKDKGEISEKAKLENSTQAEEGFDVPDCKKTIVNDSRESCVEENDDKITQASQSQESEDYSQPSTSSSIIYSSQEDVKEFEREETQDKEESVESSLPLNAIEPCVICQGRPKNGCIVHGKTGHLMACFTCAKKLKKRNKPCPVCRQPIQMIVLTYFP
HIF-2a inh conf – confirmation of HIF-2a inhibitors. shares compounds with HIF-2a block. 786-0 RCC cells, HIF-2a luciferase reporter luminescence, overnight. inhibition, % at 18.8 µM. hit rate 56% among 1,800;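 active means mean inhibition across four replicates of at least 40 percent at the single tested concentration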
HIF-1a cs – inhibits HIF-1a reporter, a counter-screen for HIF-2a inhibitors | MiaPaCa-2 HIF-1a luciferase reporter, desferoxamine, overnight | hit rate 72% among 1,800 | AID 651589 | inhibition, % at 18.8 µM | shares compounds with HIF-2a block;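 active means mean inhibition of the reporter signal across four replicates at the single tested dose of 50% or more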
An asterisk follows results filed as active; . = no result shown. This is a sample that favours compounds with a hit; in the whole collection about 3.9% have one here.

SMILES	TWEAK Fn14 block	CF NFkB block	Peg3 promoter	HIF-2a block	KKLEB cytotox	TROY signal inh	HIF-2a inh conf	HIF-1a cs	others
O=C(NCCCN1CCOCC1)c1ccc(-n2nc(C(F)(F)F)cc2-c2cccs2)cc1	4	45	55*	45*	-24	27	30	66*
Cc1ccc(/C=C/C(=O)c2ccc([N+](=O)[O-])o2)cc1	.	.	.	.	.	.	.	.	Mdm2-MdmX confirm=103*
COc1cc(/C=C2\CC(C(C)(C)C)C/C(=C\c3cc(OC)c(OC)c(OC)c3)C2=O)cc(OC)c1OC (stereo unspecified)	64*	-10	104*	94*	-8	12	.	.	Mdm2-MdmX confirm=102*
Cc1ccc(C(=O)N(C)CC(=O)Nc2ccc(Cl)c(C(F)(F)F)c2)cc1S(=O)(=O)N1CCCCC1	16	16	27	11	-32	30	.	.
O=C(/C=C/c1ccc(S(=O)(=O)NCc2ccco2)cc1)NCc1ccccc1Cl	21	-9	7	42*	-10	-4	-2	15
O=C(O)CCSc1ncnc2sc(-c3ccccc3)cc12	86*	7	25	91*	-7	63*	94*	84*
Cc1nc(S(=O)(=O)N(C)c2ccccc2)c(C#N)c(C)c1Cl	48	14	54*	14	-6	14	.	.	Mdm2-MdmX confirm=103*
O=C(Nc1ccc(Cl)cc1)c1nc[nH]c1C(=O)NCCN(CCNC(=O)c1[nH]cnc1C(=O)Nc1ccc(Cl)cc1)CCNC(=O)c1[nH]cnc1C(=O)Nc1ccc(Cl)cc1	11	71*	101*	-42	-56*	6	.	.	Mdm2-MdmX confirm=100*
Cc1ccc(NC(=O)CCC(=O)N/N=C/c2coc3ccccc3c2=O)cc1	11	11	24	53*	-5	36	-7	16
Cc1ccnc(NC(=O)c2ccccc2NC(=O)c2ccccc2)c1	9	5	-23	-33	0	15	.	.
Nc1ccc(C2(c3ccc(N)cc3)c3ccccc3C(=O)c3ccccc32)cc1	16	21	44	42*	1	23	33	55*
COc1ccc([C@H]2C[C@H](O)[C@@H](n3cc(-c4ccc(F)cc4)nn3)CN2Cc2cccs2)cc1	42	39	69*	77*	-27	38	30	104*
Oc1ccc(Nc2nc(N3CCCC3)c3ccccc3n2)cc1	-150	-65	100*	46*	-4	-23	35	104*
COc1ccc(N=C2S/C(=C\c3ccc(Cl)c([N+](=O)[O-])c3)C(=O)N2CCN(C)C)cc1	60*	50	105*	79*	-14	81*	4	101*
Oc1cc(-c2ccc(N3CCCCC3)nc2)cc2cccnc12	-55	-10	-123	-83	-2	-52	.	.	Mdm2-MdmX confirm=99*
CC1COc2ccccc2N1S(=O)(=O)c1ccc(Cl)cc1 (stereo unspecified)	6	17	40	19	-9	11	.	.
O=C(Nc1cccc(C(F)(F)F)c1)Nc1ccc(N2CCCC2)c(S(=O)(=O)Nc2ccccc2Cl)c1	80*	59*	64*	-4	-58*	41	.	.	Mdm2-MdmX confirm=102*
CCN(CC)CCn1c2ccccc2c2nc3ccc([N+](=O)[O-])cc3cc21	-15	-68	28	-59	10	-27	.	.	Mdm2-MdmX confirm=83*
Cc1ccc(CNC(=O)c2cc(COc3c(F)cccc3F)on2)s1	-8	4	-25	-38	-2	-31	.	.
Cn1c(=O)c2c(nc(Br)n2CCSc2ncccn2)n(C)c1=O	17	2	8	9	4	-4	.	.
CN(C)CCCn1cnc2c(c1=N)C(c1ccccc1)c1ccc3ccccc3c1O2 (stereo unspecified)	-85	-8	109*	93*	-28	-29	10	106*	Mdm2-MdmX confirm=103*
Cc1ccc(Cn2ncc(Cl)c(Cl)c2=O)cc1	65*	11	104*	98*	15	3	0	98*
Nc1ncnc2c1ncn2[C@@H]1O[C@H](CO)[C@@H](O)[C@@H]1O	-21	-7	11	3	-10	3	.	.
Cn1c(=O)c2ncn(CC(=O)NCCOc3ccccc3)c2n(C)c1=O	-9	5	-15	-13	2	6	.	.
COc1ccc(-c2cc(=O)c3ccc(O)cc3o2)cc1	0	-12	-195	-227	20	-70	.	.
SMILES	TWEAK Fn14 block	CF NFkB block	Peg3 promoter	HIF-2a block	KKLEB cytotox	TROY signal inh	HIF-2a inh conf	HIF-1a cs	others
CCOC(=O)c1cc(C(C)(C)C)oc1CNC(=O)c1c(C)oc2c1CCCC2	-10	7	15	16	6	11	.	.
O=[N+]([O-])c1cccnc1S(=O)(=O)c1ccccc1	95*	82*	82*	55*	-68*	46	20	-1	Mdm2-MdmX confirm=102*
C=CC(C)(C)c1c2occc2c(O)c2ccc(=O)oc12	11	5	13	-13	-19	20	.	.
COCCNC(=O)c1c[nH]c2ccc(S(=O)(=O)N3CCc4ccccc43)cc2c1=O	38	0	51*	47*	15	9	18	93*
CCOc1cc(/C=C\[N+](=O)[O-])ccc1OCC(=O)N1CCOCC1	50	-24	78*	83*	10	15	88*	85*
COc1ccc(/C=C/C(=O)NCC(=O)n2nc(C)cc2C)cc1	20	4	1	11	7	4	.	.
CC(C)C[C@@H](CN1CCC[C@@H]1CN1C(=O)C(=O)NC[C@@H]1Cc1ccccc1)N1C[C@H](Cc2ccccc2)N(CC2CCCCCC2)C(=O)C1=O	3	0	55*	80*	10	35	8	105*
NC(=O)c1ccccc1NC(=O)c1ccoc1	2	-5	-17	-37	8	-10	.	.
COC(=O)c1cc(=O)n(Cc2ccc(F)cc2)c(=Nc2ccccc2)s1	32	18	55*	53*	0	3	26	48
O=C(O)c1ccc(NCc2nc3ccccc3n2Cc2ccccc2)cc1	-9	2	10	9	-8	-2	.	.
CC(=O)N1C(Nc2ccc(Cl)cc2)CCN1c1ccccc1 (stereo unspecified)	6	4	-15	20	0	9	.	.
Cc1ccc(NC(=O)N(C)c2ccccc2)cc1	-10	-8	-76	-118	2	-50	.	.
